The list is not random: actives were taken first. Their share in the collection is about 2.8%.
Peg3 prom inh-1 – inhibitors of Peg3 promoter; HeLa PEG-Prom luciferase reporter, luminescence, overnight; inhibition, % at 20 µM; 360,000 tested, 1.7% active; AID 588405;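 active = inhibition of at least 50% at 20 µM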
Shn3 3UTR inh – Schnurri-3 reporter inhibition in Clone20 osteoblasts. Clone20 osteoblast Shn3 3'UTR firefly luciferase, 24 h. inhibition, % at 12.5 µM. 360,000 tested, 0.52% active;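 active = mean inhibition of at least 75% with every replicate also reaching 75%; inconclusive = mean inhibition at least 75% but some replicate below; inactive = mean inhibition below 75%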;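 also: 0% = median of neutral control wells and 100% = pilot-screen positive control compound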
PAX8 inh HTS – inhibitors of PAX8 transcriptional activity in RMG-I cells; RMG-I TPO-luciferase reporter, SteadyGlo, 24 h; 360,000 tested, 1.2% active; AID 652154; inhibition, % at 12.6 µM;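 active = mean replicate inhibition at least 60% with every replicate also reaching 60%; inconclusive = only one of the two criteria is met; inactive = mean below 60% and not all replicates reaching 60%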;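 also: luciferase light reporting Pax8 driven TPO promoter activity; plate controls were median of neutral control wells for no effect and mitoxantrone controls for full effect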
HIF-2a block – inhibitors of HIF-2a. 786-0 RCC cells HIF-2a reporter, luciferase luminescence, overnight. inhibition, % at 18.8 µM. 360,000 tested, 0.72% active. AID 624352;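 active = inhibition of the luminescence signal of 40% or more relative to plate controls, in a single-dose primary screen at 18.75 µM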
TRPM1 prom inh – inhibitors of MITF-driven TRPM1 promoter in melanoma cells; SK-MEL-5 TRPM1 promoter luciferase, 24 h; 330,000 tested, 0.83% active; inhibition, % at 12.5 µM;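 active = mean inhibition across replicates of 60% or more, whatever share of single replicates reaches that level; inconclusive = some that reach 60%, reason not given; inactive = mean inhibition across replicates below 60%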
LMP1 NFkB inh – reduces LMP1-driven NF-kappaB luciferase signal. LMP1-induced NF-kappaB luciferase reporter cells, luminescence. inhibition, % at 12.5 µM. 350,000 tested, 0.69% active. AID 504558; in the data active = inhibition above about 41%; inconclusive = no clear call, values can overlap the other calls;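 also: 0% = neutral control wells and 100% = reference inhibitor control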
Peg3 prom inh-2 – Peg3 promoter inhibition confirmation; HeLa PEG-Prom luciferase reporter, luminescence, overnight; AID 602417; 1,300 tested, 84% active; inhibition, % at 20 µM; shares compounds with Peg3 prom inh-1;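 active = at 20 µM dose, 40% or more inhibition averaged across four replicates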
Mdm2-MdmX confirm – confirmation of inhibitors of human Mdm2/MdmX interaction, set 2; shares compounds with HIF-2a block; SaOS-2 split-luciferase Mdm2/MdmX complementation, luminescence; inhibition, % at 8 µM; 740 tested, 99% active;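 active = mean inhibition of the luminescence signal across two replicates at or above 26 percent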
Target sequence (O15151 whole entry, looked up): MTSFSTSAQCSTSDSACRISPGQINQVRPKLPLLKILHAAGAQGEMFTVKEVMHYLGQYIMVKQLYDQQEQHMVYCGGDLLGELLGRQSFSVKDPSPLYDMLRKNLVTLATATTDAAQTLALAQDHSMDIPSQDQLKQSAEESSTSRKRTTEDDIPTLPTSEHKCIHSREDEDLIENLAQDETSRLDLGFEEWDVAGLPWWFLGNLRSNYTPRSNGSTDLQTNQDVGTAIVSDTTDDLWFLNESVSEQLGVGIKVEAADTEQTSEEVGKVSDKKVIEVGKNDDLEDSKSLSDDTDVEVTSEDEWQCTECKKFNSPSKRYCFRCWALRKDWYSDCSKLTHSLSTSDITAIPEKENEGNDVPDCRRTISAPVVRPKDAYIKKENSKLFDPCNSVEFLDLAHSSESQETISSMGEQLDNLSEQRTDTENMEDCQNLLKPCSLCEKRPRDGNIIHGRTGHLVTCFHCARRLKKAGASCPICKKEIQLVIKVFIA
Target sequence (Q00987 whole entry, looked up): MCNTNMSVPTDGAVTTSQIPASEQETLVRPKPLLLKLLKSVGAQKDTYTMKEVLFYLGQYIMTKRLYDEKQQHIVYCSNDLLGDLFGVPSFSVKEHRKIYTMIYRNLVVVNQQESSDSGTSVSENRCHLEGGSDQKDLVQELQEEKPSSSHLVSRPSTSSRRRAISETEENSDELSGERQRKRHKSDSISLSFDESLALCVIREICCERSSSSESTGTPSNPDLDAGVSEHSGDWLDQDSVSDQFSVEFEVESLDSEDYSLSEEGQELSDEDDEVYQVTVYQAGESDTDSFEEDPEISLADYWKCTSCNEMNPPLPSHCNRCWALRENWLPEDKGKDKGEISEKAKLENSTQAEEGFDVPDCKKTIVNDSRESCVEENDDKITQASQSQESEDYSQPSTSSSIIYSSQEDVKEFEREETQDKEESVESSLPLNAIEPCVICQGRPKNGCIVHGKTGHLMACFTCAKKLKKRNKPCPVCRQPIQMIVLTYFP
HIF-2a conf – confirmation of HIF-2a inhibitors; shares compounds with HIF-2a block; 1,800 tested, 56% active; 786-0 RCC cells, HIF-2a luciferase reporter luminescence, overnight; inhibition, % at 18.8 µM;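 active = mean inhibition across four replicates of at least 40 percent at the single tested concentration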
HIF-1a cs – inhibits HIF-1a reporter, a counter-screen for HIF-2a inhibitors; shares compounds with HIF-2a block; MiaPaCa-2 HIF-1a luciferase reporter, desferoxamine, overnight; inhibition, % at 18.8 µM; 1,800 tested, 72% active; AID 651589;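 active = mean inhibition of the reporter signal across four replicates at the single tested dose of 50% or more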
An asterisk follows results filed as active; ? = inconclusive; · = no result given.

SMILES | Peg3 prom inh-1 | Shn3 3UTR inh | PAX8 inh HTS | HIF-2a block | TRPM1 prom inh | LMP1 NFkB inh | Peg3 prom inh-2 | HIF-2a conf | HIF-1a cs | others
CC(=O)Nc1cccc(C(=O)/C=C/c2ccc(/C=C/C(=O)c3cccc(NC(C)=O)c3)cc2)c1 | · | · | 32 | · | · | · | · | · | ·
Clc1cccc(-c2nc(-c3ccccn3)no2)c1 | 62* | 52 | 35 | 53* | 64* | 51* | 52* | 72* | 65*
O=C(N[C@H]1CC[C@@H](CCn2cc(Cc3ccccc3)nn2)O[C@@H]1CO)c1ccccn1 | · | · | 1 | · | · | · | · | · | ·
CCC(O)(c1ccc(OC)cc1)C(CN1CCOCC1)c1ccccc1 (stereo not given) | 14 | 8 | 2 | 13 | 3 | 10 | · | · | ·
COc1cccc(-c2nnc3n2N=C(C(C)(C)C)CS3)c1 | 98* | -3 | -13 | 27 | ? | 65* | 75* | · | · | Mdm2-MdmX confirm=103*
COc1ccccc1CCNC(=O)C1CCN(c2nnc(C)c3c(C)n(-c4ccc(C)cc4)nc23)CC1 | 89* | 32 | 51 | 40* | 77* | -9 | 78* | 27 | 82*
CCOc1ccc(C(=O)Nc2cccc(C(=O)O)c2C)cc1Cl | 55* | 8 | 36 | 54* | 67* | 15 | 14 | 54* | 13
O=C(CN1c2ccccc2Sc2ccccc21)NNC(=S)Nc1ccc(Cl)cc1 | 13 | 18 | 11 | 14 | -5 | 0 | · | · | ·
Cc1noc(C)c1S(=O)(=O)N(C)C[C@H]1Oc2ccc(NS(C)(=O)=O)cc2CC(=O)N([C@H](C)CO)C[C@@H]1C | · | · | 14 | · | · | · | · | · | ·
O=C(Nc1cccc(C(=O)O)c1)Nc1ccc2c(c1)OCO2 | 84* | 74 | 103* | 83* | 89* | 73* | 74* | · | · | Mdm2-MdmX confirm=64*
O=C(N[C@H]1CC[C@@H](CCn2cc(-c3ccccc3F)nn2)O[C@H]1CO)c1ccc2c(c1)OCO2 | · | · | -11 | · | · | · | · | · | ·
Cc1ccc(NC(=O)O/N=C/c2c(C)nn(C(C)(C)C)c2C)cc1Cl | 104* | · | 58 | 91* | 83* | 75* | 98* | 97* | 104* | Mdm2-MdmX confirm=101*
O=C(O)c1ccc(N/N=C/c2ccc(C(F)(F)F)cc2)cc1 | 66* | 21 | 59 | 45* | 68* | 44* | 52* | 68* | 33
C/C=C/c1ccc([C@H]2[C@@H](CO)N(CCC(F)(F)F)C23CN(C(=O)COC)C3)cc1 | · | · | -3 | · | · | · | · | · | ·
Cc1cc(C)cc(NS(=O)(=O)c2ccc3c(c2)c(=O)n(C)c(=O)n3C)c1 | 54* | ? | · | 50* | 60 | 25 | 70* | 41* | 101*
O=C(Nc1ccc(N2CCN(C(=O)c3cccs3)CC2)cc1)c1ccco1 | -23 | 9 | -3 | -28 | 7 | 4 | · | · | ·
CC(=O)Nc1ccc(C(=O)Nc2cc(C(F)(F)F)ccc2-n2cnc3ccccc32)cc1 | 27 | -33 | 5 | 22 | 9 | -3 | · | · | ·
COc1ccc(-c2cn[nH]c2-c2ccc(OCc3ccccc3)cc2O)cc1 | 17 | 13 | -8 | 10 | -3 | 20 | · | · | · | Mdm2-MdmX confirm=90*
Cc1ccc(-c2nc(-c3ccccn3)no2)cc1 | 96* | 92* | · | 87* | 90* | 88* | 89* | 95* | 94* | Mdm2-MdmX confirm=95*
O=C(NCc1ccc2c(c1)OCO2)c1nc(S(=O)(=O)Cc2ccccc2F)ncc1Cl | 106* | 95* | 36 | 88* | 91* | 11 | · | 68* | 70* | Mdm2-MdmX confirm=102*
O=C(COc1ccc2ccccc2c1)NNC(=O)Cc1ccccc1 | 7 | -5 | -18 | 13 | 7 | 6 | · | · | ·
O=C(/C=C/c1ccc(Br)cc1)NCCCn1ccnc1 | -18 | 7 | -26 | -30 | 0 | -23 | · | · | ·
Cc1cc(C(=O)COC(=O)c2ccccc2Br)c(C)n1CC1CCCO1 (stereo not given) | 54* | ? | 38 | 55* | 76* | 75* | 78* | 68* | 90*
Cc1c(C#N)c(N)nc2c3c(sc12)NC(=O)CC3c1ccc(Cl)cc1 (stereo not given) | 68* | 67 | 15 | 40* | 31 | 18 | 48* | 18 | 17
Cc1cc(C(=O)CN2C(=O)c3ccccc3S2(=O)=O)c(C)n1C(C)C | 68* | 42 | 71* | 76* | 35 | 70* | 74* | 86* | 82*
SMILES | Peg3 prom inh-1 | Shn3 3UTR inh | PAX8 inh HTS | HIF-2a block | TRPM1 prom inh | LMP1 NFkB inh | Peg3 prom inh-2 | HIF-2a conf | HIF-1a cs | others
Cc1noc(-c2ccc(Cl)cc2)c1C(=O)O/N=C(\N)c1ccc(C(C)(C)C)cc1 | 112* | -7 | 4 | 0 | -7 | -1 | 98* | · | · | Mdm2-MdmX confirm=103*
COCCn1c(C)cc(C(=O)COC(=O)c2ccccc2Br)c1C | 78* | 67 | 60 | 48* | 81* | 54* | 69* | 42* | 76*
CCCC(=O)NC(c1ccc(OC)cc1)c1ccc2cccnc2c1O (stereo not given) | 55* | 92* | 77* | 13 | 73* | 70* | 71* | · | · | Mdm2-MdmX confirm=86*
CC(=O)c1c2c3c(c(Br)ccc3n(C)c1=O)C(=O)c1ccccc1-2 | -3 | 5 | -9 | 11 | -3 | 0 | · | · | ·
Cc1ccc(C(=O)n2c(N)nc3ccccc32)cc1 | 80* | 62 | 65* | 42* | 67* | 65* | 28 | 69* | 87*
CCCC#Cc1cnc2c(c1)C(=O)N([C@@H](C)CO)C[C@@H](C)[C@H](CN(C)C(=O)c1cccc(F)c1)O2 | · | · | 15 | · | · | · | · | · | ·
CCC1CCCCN1S(=O)(=O)c1ccc(C(=O)Nc2nnc(-c3ccccc3Cl)o2)cc1 (stereo not given) | 40 | 58 | · | 15 | 32 | 23 | · | · | ·
COc1ccc(NC(=O)N(C)C[C@H]2Oc3ccc(NC(=O)CCN4CCOCC4)cc3CC(=O)N([C@@H](C)CO)C[C@@H]2C)cc1 | · | · | -1 | · | · | · | · | · | ·
C[C@@H]1CN([C@H](C)CO)C(=O)c2cc(NC(=O)CCCN(C)C)ccc2O[C@H]1CN(C)Cc1ccc(C(F)(F)F)cc1 | · | · | -15 | · | · | · | · | · | ·
Oc1ccc(C[C@H]2CNCCN2CCc2cc(C(F)(F)F)cc(C(F)(F)F)c2)cc1 | 58* | -18 | -18 | -90 | 0 | 7 | 82* | · | ·
COC(=O)C[C@H]1CC[C@@H]2[C@@H](COc3ccc(NC(=O)NCc4ccccc4)cc3C(=O)N2C)O1 | · | · | 8 | · | · | · | · | · | ·
O=C1C(Cl)=C(NC2CCCCC2)C(=O)N1Cc1ccccc1 | 1 | 3 | -13 | 6 | 18 | 0 | · | · | ·

Screens from PubChem BioAssay.
